# Screens (PubChem BioAssay)
# AmpC inh no det: inhibitors of E. coli AmpC beta-lactamase without detergent | P00811 | AmpC nitrocefin hydrolysis, absorbance 480 nm, no detergent | Potency, µM (doses to about 28.7 µM), without a hit: at the highest dose activity change, negative = inhibition | 71,000 tested, 1.8% active | AID 585; further: % of control where 0% means no effect
# Target sequence (P00811 whole entry, looked up): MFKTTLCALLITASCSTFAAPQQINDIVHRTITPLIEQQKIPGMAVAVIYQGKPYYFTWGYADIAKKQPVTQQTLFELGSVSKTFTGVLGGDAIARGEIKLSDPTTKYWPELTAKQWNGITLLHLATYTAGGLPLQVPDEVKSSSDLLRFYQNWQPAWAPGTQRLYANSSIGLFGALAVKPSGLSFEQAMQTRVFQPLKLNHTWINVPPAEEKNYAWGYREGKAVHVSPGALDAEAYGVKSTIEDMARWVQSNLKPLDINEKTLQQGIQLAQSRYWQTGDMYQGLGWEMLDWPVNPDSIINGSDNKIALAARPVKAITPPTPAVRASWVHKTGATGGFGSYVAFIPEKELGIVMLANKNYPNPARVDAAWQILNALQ
#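 AmpC, 20 mM phosphate pH 7.0; 15 min cpd preinc, RT; start with nitrocefin (800 uM stock); A480 kinetic read, 20 s intervals, 4 min. No-enzyme wells = negative control.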
# Prx2 Sm inh: blocks S. mansoni peroxiredoxin 2 enzymatic activity; S. mansoni Prx2 activity coupled to TGR/GSH (TGR is thioredoxin glutathione reductase), NADPH fluorescence loss, qHTS; Potency, µM; 65,000 tested, 0.07% active; AID 448
#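 Prx2 activity was followed as the loss of NADPH fluorescence (ex 365/em 450 nm), read every 30 sec for 8 min after H2O2 start. The enzyme mix (50 nM Prx2, 25 nM TGR, GSH, NADPH; pH 7.4 phosphate buffer) was incubated with compound for 15 min at room temperature first.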
# LT uptake inh: blocks cellular internalization of anthrax lethal toxin. Cells, anthrax lethal toxin internalization, FRET ratio (460/530). Potency, µM (highest dose often 40 µM), for inactives: top-dose activity change, negative = inhibition, actives largely listed as inhibitors. 70,000 tested, 0.67% active. AID 912; further: on the % scale 0 is the no-effect control and ±100 the full control effect; nearly all actives have a fitted effect of over 50% in size
# AmpC inh det: AmpC beta-lactamase inhibition, detergent assay. P00811. purified AmpC, nitrocefin hydrolysis with detergent. Potency, µM (doses to about 28.7 µM), for inactives: at the top dose activity change, negative = inhibition. 71,000 tested, 0.09% active. AID 584; active means well fitted curve in the direction sought with a large enough effect; inconclusive means small, poorly fitted or top-dose-only effect; further: on the % scale 0 is the no-effect control and ±100 the full control effect
#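 E. coli AmpC (5.3 nM) in 20 mM phosphate pH 7.0 with 0.01% Triton X-100, preincubated 15 min RT with compound; nitrocefin (2 uL of 800 uM stock) hydrolysis followed by 480 nm absorbance every 20 s over 4 min.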
# * = called active by the depositor; ? = inconclusive; · = no result shown; ! = a repeat was not active; [ ] = remark or other dose. An excerpt weighted towards active compounds, which were near 2.4% of everything screened. Unless noted, the call rests on the fitted dose curve. Potency means the concentration at half of the fitted maximal effect.
SMILES,AmpC inh no det,Prx2 Sm inh,LT uptake inh,AmpC inh det
CN1CCN(c2ncc3nc(-c4ccc(Cl)cc4)c(=O)n(C)c3n2)CC1,142.7%,>57,?,-1.2%
Cn1cnnc1SCC(=O)Nc1sc2c(c1C(N)=O)CCC2,10µM*,>57,?,-8.3%
COC(=O)C(C)Sc1nnc(Cc2cc(=O)[nH]c(=O)[nH]2)n1-c1cccc(OC)c1 (stereo not given),3.98µM*[single pt active],>57,0.2%,13.0%
CCCCSCCCNC(=O)CS(=O)Cc1nc(-c2cccc(C)c2)oc1C (stereo not given),107.2%,>57,2.8%,-3.0%
Cc1cccc(OCC(=O)NCc2ccncc2)c1C,3.16µM*[single pt active],>57,-5.1%,11.4%
C[C@@H]1CCC/C=C\[C@H]2C[C@H](O)C[C@@H]2[C@H](O)/C=C\C(=O)O1,6.6%,>57,?,-3.7%
O=C(c1cc(C(F)(F)F)cc(C(F)(F)F)c1)N1CCC2(CC1)CN(c1ccccc1)C2,61.3%,?,19.2%,1.1%
CN1CCN(C(=O)C(Cc2ccccc2)NS(=O)(=O)c2ccc3c(c2)CCC(=O)N3)CC1 (stereo not given),3.98µM*[single pt active],>57,3.3%,7.0%
COc1cccc(Cn2nnc(C(=O)NCc3ccc(F)cc3)c2N)c1,3.98µM*[single pt active],>57,-11.8%,12.9%
COc1cccc(C2=NOC(C(=O)N3CCc4ccccc4C3)C2)c1 (stereo not given),23.3%,>57,?,12.7%
C1CCOC1,-2.6%,·,·,8.0%
Cc1noc(C)c1S(=O)(=O)N1CCCC(C(=O)N2CCN(C3CCCCC3)CC2)C1 (stereo not given),3.98µM*[single pt active],>57,1.6%,12.2%
O=C(Nc1nc(-c2cccs2)c(-c2ccccc2)s1)c1ccco1,-22.2%,>57,12.6µM*,-7.0%
CN(CC(=O)O)Cc1c[nH]c2ccccc12,-5.1%[5.75 µM],>57,-5.1%[8 µM],-3.5%[5.75 µM]
COc1ccc(-c2nc(CS(=O)CC(=O)NCc3ccc4c(c3)OCO4)c(C)o2)cc1 (stereo not given),95.9%,>57,-5.2%,14.0%
Cc1cc(=O)[nH]c(SCc2cc(=O)n3nc(C)sc3n2)n1,3.98µM*[single pt active],>57,0.6%,13.8%
OCCN1CCN(CCCN2c3ccccc3Sc3ccc(Cl)cc32)CC1,123.5%[12.8 µM],>57,25.1µM*!,-0.1%[12.8 µM]
CCOC(=O)c1c(NC(=O)c2cc(C3CC3)on2)sc(C(C)=O)c1C,-19.6%,>57,0.5%,5.4%
CNc1ncnc2ccc(-c3ccccc3OC)cc12,13.2%,>57,?,11.6%
O=C(O)Cc1cc(Cl)ccc1O,-13.3%[5.75 µM],>57,-7.0%[8 µM],-4.9%[5.75 µM]
Cc1cc(Nc2cccc(F)c2)nc(-c2ccccc2O)n1,-18.4%,>57,?,12.5%
O=C(Cn1ncc2c(=O)oc3ccccc3c21)N1CCN(C(=O)c2ccco2)CC1,4.7%,?,-4.2%,-1.8%
COC(=O)CN1C(=O)COc2ccc(Cl)cc21,3.98µM*[single pt active],>57,3.3%,16.7%
COc1cc(OC)c(C2CC(=O)N3CN(c4ccccc4)CSC3=C2C#N)cc1OC (stereo not given),57.1%,>57,?,0.8%
O=C(CSc1nnc(Cc2cc(=O)[nH]c(=O)[nH]2)n1-c1ccc(F)cc1)N1CCCCC1,3.98µM*[single pt active],>57,-5.5%,9.1%
SMILES,AmpC inh no det,Prx2 Sm inh,LT uptake inh,AmpC inh det
O=C(NCc1cccnc1)c1cnn2ccccc12,3.98µM*,>57,0.4%,14.4%
CC[C@]1(O)C[C@H]2CN(CCc3c([nH]c4ccccc34)[C@](C(=O)OC)(c3cc4c(cc3OC)N(C)[C@@H]3[C@](O)(C(=O)OC)[C@H](OC(C)=O)[C@]5(CC)C=CCN6CC[C@]43[C@@H]65)C2)C1,143.5%,>57,?,-0.7%
O=C(NCCN1C(=O)C2C3C=CC(C3)C2C1=O)Nc1cccnc1 (stereo not given),3.98µM*[single pt active],>57,?,13.5%
O=C1C2C3C=CC(C3)C2C(=O)N1CCCCN1C(=O)C2C3C=CC(C3)C2C1=O (stereo not given),1.4%,>57,-2.3%,-3.5%
Oc1ccc([C@H](O)[C@@H]2CCCCN2)cc1O,-2.5%[5.75 µM],>57,5.1%[8 µM],-3.9%[5.75 µM]
COCCCNC(=O)c1ccc(Cn2c(=O)[nH]c3ccccc3c2=O)cc1,3.98µM*[single pt active],>57,?,14.3%
COc1ccc(CNC(=O)c2nnn(Cc3ccc(OC)cc3)c2N)cc1,2.51µM*[single pt active],>57,-8.3%,12.1%
CCN(CC)CCCNC(=O)c1cc2c(-c3ccc(Cl)cc3)nn(C)c2s1,3.98µM*[single pt active],>57,2.51µM*,13.5%
CCCC(=O)c1ccc(N2CCN(C(=O)c3ccccc3Br)CC2)c(F)c1,86.6%,>57,12.6µM*,-1.0%
NC(=O)c1c(NC(=O)CSc2nnc(-c3ccccc3)n2CC2CCCO2)sc2c1CCC2 (stereo not given),76.9%,>57,-16.4%,3.7%
O=C(Nc1ccc([N+](=O)[O-])cc1Cl)c1cc(Cl)ccc1O,-1.9%[12.8 µM],>57,0.251µM*,-0.8%[12.8 µM]
CC(C)CN1CCC2(CC1)CCN(C(=O)c1cccc(F)c1)CC2,12.2%,>57,?,-4.6%
O=C1CCCC=C1[C@@H](O)CCOCc1ccccc1,·,·,-5.4%[8 µM],·
COc1cc([C@@H]2Oc3cc([C@H]4Oc5cc(O)cc(O)c5C(=O)[C@H]4O)ccc3O[C@H]2CO)ccc1O,-19.3%,>57,?,-5.6%
CC(C)NS(=O)(=O)c1ccc2c(c1)oc(=O)n2C,7.9%,>57,4.2%,11.3%
CCOC(=O)C1CCCN(c2ncnc3c2oc2ccccc23)C1 (stereo not given),69.0%,>57,6.3%,-0.7%
CSc1nc(N)c2ncn([C@@H]3O[C@@H](COP(=O)(O)OP(=O)(O)OP(=O)(O)O)[C@@H](O)[C@H]3O)c2n1,-1.2%,>57,-3.7%,1.4%
O=C(c1cnn2ccccc12)N(Cc1ccco1)C1CCCC1,3.98µM*[single pt active],>57,-0.1%,10.4%
CCCNC(=O)C(Cc1ccccc1)NS(=O)(=O)c1ccc2c(c1)CCC(=O)N2 (stereo not given),3.98µM*[single pt active],>57,-13.7%,12.7%
CC(=O)OCC1OC(C#Cc2ccc(Br)cc2)C=CC1OC(C)=O (stereo not given),·,·,-7.7%[8 µM],·
CC[C@H]1C(=O)OC[C@@H]1Cc1cncn1C,-9.4%,>57,-8.3%,-1.0%
COc1cccc(Cn2nnc(C(=O)NCc3ccccc3Cl)c2N)c1,3.98µM*[single pt active],·,?,10.8%
Nc1nc2ccc(S(=O)(=O)c3ccc4nc(N)sc4c3)cc2s1,12.6µM*,>57,-5.2%,-4.9%
COc1ccc(-c2csc(N(CC3CCCO3)C(=O)c3cccs3)n2)cc1 (stereo not given),27.0%,>57,-25.6%,1.9%
O=C1[C@H]2[C@H]3[C@H](O)[C@H](O)C/C(=N/OC[C@@H](O)COCc4ccco4)[C@H]3CC[C@@H]2C(=O)N1Cc1ccc2c(c1)OCO2,·,·,1.1%[1.6 µM],·
SMILES,AmpC inh no det,Prx2 Sm inh,LT uptake inh,AmpC inh det
COc1ccccc1NC(=O)c1nnn(CC(=O)Nc2ccccc2)c1N,-21.8%,>57,-3.9%,9.9%
COc1ccccc1C(=O)N(Cc1ccco1)C1CCS(=O)(=O)C1 (stereo not given),8.1%,>57,3.4%,14.7%
CCCC/C=C/C(NC(=O)c1ccccc1)c1ccccc1 (stereo not given),-12.7%,>57,?,-2.1%
COc1ccc(-c2cc(-c3ccccc3O)[nH]n2)cc1OC,45.7%,·,12.6µM*,8.1%
CN1CCN(C(=O)C2CCN(S(=O)(=O)c3ccc4c(c3)oc(=O)n4C)CC2)CC1,3.98µM*[single pt active],>57,1.6%,9.3%
O=C(CSCc1ccc(Cl)cc1)c1ccco1,10µM*[single pt active],>57,-19.7%,17.0%
COc1ccc(C)cc1NC(=O)c1nnn(CCc2ccccc2)c1N,3.98µM*[single pt active],>57,-4.7%,13.1%
COc1ccc(CNC(=O)CS(=O)Cc2nc(-c3ccc(C)cc3)oc2C)cc1 (stereo not given),114.3%,>57,-24.7%,11.0%
